Bioassay records: PubChem BioAssay, several laboratories
Compounds with a hit are over-represented: about 2.6% of the library has one in this group of screens.
TLR9-MyD88 block: inhibitors of TLR9-MyD88 association in cells, primary screen, cell-based, CHO, BLA complementation, fluorescence | Toll-like receptor 9 (Homo sapiens) + Myeloid differentiation primary response protein … | CCF4 FRET ratio | inhibition, % at 4.98 µM | 0.21% of 340,000 active;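 active means inhibition above the mean over all tested compounds plus 3 SD, cut at about 21% in these data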;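 further: 0% = DMSO only wells and 100% = clavulanate BLA inhibitor control wells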
Exocytosis inh: LAMP-1 surface exposure blockers, TALL-104 cells – cell-based, flow cytometry, MLPCN library, primary screen; 0.66% of 360,000 active; inhibition, % at 10 µM; AID 651702, 2012; TALL-104 LAMP-1 surface exposure; cells stimulated with thapsigargin and PMA;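 active means inhibition above about 55%, limit read from the data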
NOD2-RIPK2 inh: NOD2-RIPK2 binding disruptors in cells, primary screen, fluorescence, CHO cells, BLA complementation | Receptor-interacting serine/threonine-protein kinase 2 (Homo sapiens), O43353 | 0.38% of 360,000 active | CCF4 ratio | inhibition, % at 4.98 µM; in the data active means inhibition above about 21%;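 further: 0% = vehicle only and 100% = reference blocker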
PRMT1 FP inh: PRMT1 methyltransferase inhibitors, primary screen, biochemical, fluorescence polarization. Protein arginine N-methyltransferase 1 (Homo sapiens), Q99873. AID 652257, 2013. inhibition, % at 2.79 µM. recombinant PRMT1, activity-based probe fluorescence polarization. 1.3% of 370,000 active;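 active means inhibition above about 21% made by adding two undisclosed values, limit read from the data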
TLR4-MyD88 BLA: inhibitors of TLR4-MyD88 association in cells, primary screen, cell-based, HeLa CL3-4, BLA complementation, FRET ratio; Toll-like receptor 4 (Homo sapiens) + Myeloid differentiation primary response protein …; HeLa CL3-4 TLR4/MyD88 BLA complementation; inhibition, % at 8.4 µM; 0.18% of 200,000 active; in the data active means inhibition above about 25%;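 further: 0% = vehicle and 100% = reference inhibitor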
ABHD5-PLIN5 inh: ABHD5-PLIN5 interaction inhibitors, primary screen, cell lysate, split luciferase complementation, luminescence; Perilipin-5 (Homo sapiens) + 1-acylglycerol-3-phosphate O-acyltransferase ABHD5 (Homo …; 0.78% of 360,000 active; inhibition, % at 4 µM; Split G. princeps luciferase complementation, 4 h;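 active means inhibition above the mean inhibition across every tested compound plus 3 SD, cut at about 22% in these data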;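 further: 0% = DMSO only wells and the 100% control is not disclosed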
ABHD5 PLIN5 conf: ABHD5-PLIN5 interaction inhibitors, confirmation, biochemical, luminescence. shares compounds with ABHD5-PLIN5 inh. inhibition, % at 4 µM. 67% of 2,200 active; in the data active means inhibition above about 23%;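 further: 0% = DMSO vehicle wells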
HNF4 split-luc: HNF4 dimerization inhibitors, counter-screen for ABHD5-PLIN5 interaction inhibitor project, biochemical, split-luciferase complementation, luminescence; 77% of 2,200 active; shares compounds with ABHD5-PLIN5 inh; inhibition, % at 4 µM; AID 651674, 2012;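 active means mean inhibition across replicate wells exceeding the computed hit threshold, cut at about 13% in these data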;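 further: light from luciferase halves that rejoin when HNF4 fusion proteins dimerize; 0% = DMSO only wells and the 100% control is not given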
Target sequence (P41235 whole entry, looked up, the tested form may be a part): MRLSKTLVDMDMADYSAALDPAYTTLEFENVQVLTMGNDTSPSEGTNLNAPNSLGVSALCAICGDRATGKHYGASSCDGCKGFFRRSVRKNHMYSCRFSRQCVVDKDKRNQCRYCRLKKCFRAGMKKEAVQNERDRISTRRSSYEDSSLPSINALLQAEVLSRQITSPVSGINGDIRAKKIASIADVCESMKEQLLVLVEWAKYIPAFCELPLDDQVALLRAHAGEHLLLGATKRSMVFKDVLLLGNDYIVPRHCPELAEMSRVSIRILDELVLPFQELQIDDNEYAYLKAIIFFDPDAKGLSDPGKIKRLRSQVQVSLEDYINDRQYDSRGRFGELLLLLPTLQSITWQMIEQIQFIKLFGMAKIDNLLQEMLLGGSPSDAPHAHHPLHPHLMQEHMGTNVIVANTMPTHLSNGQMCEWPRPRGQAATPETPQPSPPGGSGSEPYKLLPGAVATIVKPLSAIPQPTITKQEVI
An asterisk follows results filed as active.

For Cc1cccc(C)c1NC(=O)C1c2ccccc2OCC(=O)N1Cc1ccc2c(c1)OCO2 (configuration not stated) the results were Exocytosis inh -3.3, NOD2-RIPK2 inh -3.3, PRMT1 FP inh -0.6 and ABHD5-PLIN5 inh 11.2.
O=C(C=Cc1ccccc1)c1c[nH]c2ccccc2c1=O was read as TLR9-MyD88 block -0.3, Exocytosis inh 4.9, NOD2-RIPK2 inh 8.6, PRMT1 FP inh 2.0, ABHD5-PLIN5 inh 27.4*, ABHD5 PLIN5 conf 73.6* and HNF4 split-luc 62.9*.
For COC(=O)c1cc2c(c3c4cc(F)ccc4n(S(=O)(=O)c4ccc(OC)cc4)c13)C(=O)N(C)C2 the results were PRMT1 FP inh 0.4.
For Cc1nnc(SCc2ccccc2)nc1/C=C/NOCc1ccc(Cl)cc1Cl the results were TLR9-MyD88 block -1.4, Exocytosis inh 2.8, NOD2-RIPK2 inh 4.1, PRMT1 FP inh 4.4, TLR4-MyD88 BLA -3.7, ABHD5-PLIN5 inh 25.5*, ABHD5 PLIN5 conf 14.6 and HNF4 split-luc 24.9*.
`CN1OC[C@@H]2CN(S(=O)(=O)c3cccc4ccccc34)[C@H](c3ccc(-c4ccccc4)cc3)C[C@@H]21` gave TLR9-MyD88 block 1.4, Exocytosis inh -6.5, NOD2-RIPK2 inh -4.7, PRMT1 FP inh 3.4 and ABHD5-PLIN5 inh 5.1.
`CCN(Cc1ccccc1)S(=O)(=O)CCNC(=O)c1ccc(OC)cc1` gave TLR9-MyD88 block -2.1, Exocytosis inh -4.0, NOD2-RIPK2 inh 5.4, PRMT1 FP inh 4.9 and ABHD5-PLIN5 inh 5.0.
CCOC(=O)c1sc2nc(-c3cccnc3)ccc2c1N was read as TLR9-MyD88 block 14.1, Exocytosis inh 1.9, NOD2-RIPK2 inh 9.0, PRMT1 FP inh -2.5, TLR4-MyD88 BLA 7.1 and ABHD5-PLIN5 inh 0.9.
Screening Cc1nnc(SCC(=O)Nc2nccs2)n(N)c1=O returned TLR9-MyD88 block -6.1, Exocytosis inh -4.1, NOD2-RIPK2 inh 3.4, PRMT1 FP inh -1.3, TLR4-MyD88 BLA -11.4 and ABHD5-PLIN5 inh -2.5.
`CCOC(=O)C1(CCOc2ccccc2)CCN(Cc2ccc3nonc3c2)CC1` gave TLR9-MyD88 block -12.6, Exocytosis inh 3.8, NOD2-RIPK2 inh -8.2, PRMT1 FP inh -4.0, TLR4-MyD88 BLA 11.0 and ABHD5-PLIN5 inh 4.1.
`O=C(/C=C/c1ccc([N+](=O)[O-])cc1)c1ccccc(=O)c1O` gave TLR9-MyD88 block -1.8, Exocytosis inh 56.3*, NOD2-RIPK2 inh 1.6, PRMT1 FP inh 15.0, ABHD5-PLIN5 inh 65.8*, ABHD5 PLIN5 conf 98.4* and HNF4 split-luc 90.7*.
For O=C1Nc2ccccc2/C1=C/C(=O)c1cccs1 the results were TLR9-MyD88 block -2.8, Exocytosis inh 0.7, NOD2-RIPK2 inh 13.0, PRMT1 FP inh 9.4, TLR4-MyD88 BLA 5.1, ABHD5-PLIN5 inh 31.8*, ABHD5 PLIN5 conf 57.0* and HNF4 split-luc 94.5*.
c1ccc(NC2=NCCCCS2)cc1 was read as TLR9-MyD88 block -6.1, Exocytosis inh -0.9, NOD2-RIPK2 inh 4.7, PRMT1 FP inh -0.9, TLR4-MyD88 BLA -9.6 and ABHD5-PLIN5 inh -5.5.
For CCOC(=O)C1CCCCN1C(=O)/C(=C/c1ccc(OC)cc1)c1ccc(OC)c(OC)c1 (configuration not stated) the results were TLR9-MyD88 block -2.8, Exocytosis inh 2.7, NOD2-RIPK2 inh -4.0, PRMT1 FP inh -2.6, ABHD5-PLIN5 inh 24.5*, ABHD5 PLIN5 conf -3.8 and HNF4 split-luc -0.2.
C=C1C(=O)O[C@H]2C[C@H]1[C@@H](OC(C)=O)C/C(C)=C/CC/C(C)=C\CC[C@]2(C)O was read as TLR9-MyD88 block -9.0, Exocytosis inh 5.1, NOD2-RIPK2 inh 12.3, PRMT1 FP inh 0.2, ABHD5-PLIN5 inh 70.5*, ABHD5 PLIN5 conf 87.7* and HNF4 split-luc 63.7*.
COC(=O)CSc1[nH]c2ccc(F)cc2c1[N+](=O)[O-] was read as TLR9-MyD88 block 1.5, Exocytosis inh 22.3, NOD2-RIPK2 inh 2.5, PRMT1 FP inh 20.7, ABHD5-PLIN5 inh 24.6*, ABHD5 PLIN5 conf 43.6* and HNF4 split-luc 82.7*.
Cn1ccnc1SCC(=O)Nc1cccc(C(F)(F)F)c1 was read as TLR9-MyD88 block 2.4, Exocytosis inh -1.9, NOD2-RIPK2 inh -12.9, PRMT1 FP inh -1.1, TLR4-MyD88 BLA 4.7 and ABHD5-PLIN5 inh 6.1.
COc1cc(C=C2CCCC(=Cc3ccc(OCC4CO4)c(OC)c3)C2=O)ccc1OCC1CO1 (configuration not stated) was read as TLR9-MyD88 block 2.3, Exocytosis inh -0.7, NOD2-RIPK2 inh 1.5, PRMT1 FP inh -6.6, ABHD5-PLIN5 inh 24.4*, ABHD5 PLIN5 conf 36.8* and HNF4 split-luc 20.8*.
CNc1ncn(-c2c(C)cccc2C)c(=O)n1 was read as PRMT1 FP inh -5.1.
Screening COCCN1C(=O)C2=C(C1=O)C1N(C)c3ccccc3[C@@]13C[C@@H](CO)N(C(=O)CCC(=O)OC)C3=N2 (some centres not stated) returned PRMT1 FP inh 1.5.
`NCCCCCc1cn(CC(=O)NCCCCCCCCCCC(=O)N2CCNCC2)nn1` gave TLR9-MyD88 block -1.7, Exocytosis inh -1.1, NOD2-RIPK2 inh -2.5, PRMT1 FP inh 1.4, ABHD5-PLIN5 inh 93.4*, ABHD5 PLIN5 conf 3.7 and HNF4 split-luc 2.5.
For COc1ccc(CNC(=O)C23CN(Cc4ccccc4)CC2C(c2ccc([N+](=O)[O-])cc2)=NO3)cc1 (configuration not stated) the results were TLR9-MyD88 block 0.7, Exocytosis inh 5.8, NOD2-RIPK2 inh 11.5, PRMT1 FP inh 1.4, TLR4-MyD88 BLA -8.6 and ABHD5-PLIN5 inh -12.9.
Screening O=C(C=Cc1cccc(Cl)c1)c1ccccc1 returned TLR9-MyD88 block -8.8, Exocytosis inh -2.5, NOD2-RIPK2 inh 13.7, PRMT1 FP inh -4.6, ABHD5-PLIN5 inh 51.3*, ABHD5 PLIN5 conf 97.5* and HNF4 split-luc 93.9*.
CN(C)CCOc1ccccc1Cc1ccccc1 was read as TLR9-MyD88 block -2.3, Exocytosis inh 4.3, NOD2-RIPK2 inh -1.2, PRMT1 FP inh -3.0, ABHD5-PLIN5 inh 34.6*, ABHD5 PLIN5 conf 73.4* and HNF4 split-luc 25.0*.
For CC1=NN(C(=O)c2ccc(Cn3nc(C)cc3C)o2)C(O)(C(F)(F)F)C1 (configuration not stated) the results were TLR9-MyD88 block -9.6, Exocytosis inh -1.5, NOD2-RIPK2 inh -3.0, PRMT1 FP inh -2.9, TLR4-MyD88 BLA -3.7, ABHD5-PLIN5 inh 58.3*, ABHD5 PLIN5 conf 5.5 and HNF4 split-luc -2.0.
